uPA surface inh – qHTS for Inhibitors of Cell Surface uPA Generation. cell surface uPA generation assay, qHTS. Potency, µM (titrated, usually from 38.3 µM), without a hit: at the highest dose activity change, negative = inhibition, hits mostly inhibitors. 0.31% of 330,000 active. AID 540303, 2011; active = well fitted inhibition curve with a large enough effect; inconclusive = small, poorly fitted or top-dose-only effect; inactive = no such curve, though single readings can be large or run the other way; tested in mouse RAW 264.7 cells; note: potency is the fitted concentration of half-maximal effect; % is set by controls: 0 for no effect and ±100 for the full control effect; nearly all actives have a fitted effect of over 55% in size
TDP1 inh – qHTS Assay for Inhibitors of Tyrosyl-DNA Phosphodiesterase (TDP1); Tyrosyl-DNA phosphodiesterase 1 (Homo sapiens), Q9NUW8; recombinant TDP1, AlphaScreen DNA substrate cleavage; Potency, µM (doses to about 130 µM), inactives show at the top dose activity change, negative = inhibition, actives largely listed as inhibitors; 0.28% of 350,000 active; AID 485290, 2010; note: potency is the fitted concentration of half-maximal effect; % is set by controls: 0 for no effect and ±100 for the full control effect; nearly all actives have a fitted effect of over 40% in size
Target sequence (Q9NUW8 whole entry, looked up): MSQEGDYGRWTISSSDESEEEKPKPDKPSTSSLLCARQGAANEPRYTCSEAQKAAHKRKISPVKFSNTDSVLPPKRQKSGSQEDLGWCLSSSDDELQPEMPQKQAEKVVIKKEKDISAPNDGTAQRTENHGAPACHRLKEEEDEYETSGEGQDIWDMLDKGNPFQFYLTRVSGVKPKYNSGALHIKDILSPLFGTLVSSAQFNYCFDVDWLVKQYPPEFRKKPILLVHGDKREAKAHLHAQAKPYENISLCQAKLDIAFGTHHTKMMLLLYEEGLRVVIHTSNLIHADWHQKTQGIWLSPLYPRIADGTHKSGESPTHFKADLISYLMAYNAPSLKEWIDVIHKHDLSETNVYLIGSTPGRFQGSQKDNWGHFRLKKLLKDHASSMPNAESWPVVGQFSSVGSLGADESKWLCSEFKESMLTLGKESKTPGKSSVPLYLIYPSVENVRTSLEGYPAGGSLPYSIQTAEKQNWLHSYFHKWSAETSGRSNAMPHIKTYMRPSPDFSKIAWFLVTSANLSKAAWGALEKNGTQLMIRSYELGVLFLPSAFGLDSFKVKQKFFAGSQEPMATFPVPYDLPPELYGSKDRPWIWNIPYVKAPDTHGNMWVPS
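Enzyme-compound mixtures sat 15 min at room temperature, followed by a 5 min reaction with 15 nM final substrate and 10 min with AlphaScreen beads. Recombinant human Tdp1 was used at 1 nM final.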
DT40 TDP1 no CPT – qHTS for Inhibitors of human tyrosyl-DNA phosphodiesterase 1 (TDP1): qHTS in cells in absence of CPT. 15% of 420,000 active. Potency, µM (titrated, usually from 46.2 µM), inactives show at the highest dose activity change, negative = growth inhibition, hits mostly inhibitors. DT40 Tdp1-/- hTDP1 cells, no CPT, ATP luminescence, 48 h; note: potency is the fitted concentration of half-maximal effect; % is set by controls: 0 for no effect and ±100 for the full control effect; nearly all actives have a fitted effect of over 55% in size
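Readout: luminescence from CellTiter-Glo after 30 min in the dark at RT. Cells: DT40 Tdp1-/- with stable hTDP1, 400/well. Exposure: compounds alone, ≥48 hr, 37 °C.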
miR-21 act – qHTS Assay for Modulators of miRNAs and/orActivators of miR-21; HeLa miR-21 FLuc reporter, luciferase, 48 h; Potency, µM (series often up to 38.3 µM), without a hit: top-dose activity change, positive = activation, most hits filed as activators; 340,000 tested, under 10 active; AID 2288, 2010;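 note: % of control where 0% means no effect; miR-21 action dims this reporter so a rising signal means less miR-21 action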
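HeLa cells endogenously expressing miR-21, stably carrying CMV-driven firefly luciferase with a downstream miR-21 binding site, 2000 cells/well. Titrations up to approximately 40 uM, 48 hours; luciferase luminescence read.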
TDP1 cell CPT – qHTS for Inhibitors of human tyrosyl-DNA phosphodiesterase 1 (TDP1): qHTS in cells in presence of CPT. chicken DT40 Tdp1-/-;hTDP1 cells + 20 nM CPT, ATP luminescence, 48 h. Potency, µM (doses to about 46.2 µM), inactives show top-dose activity change, negative = growth inhibition, usual class: inhibitors. 12% of 420,000 active. AID 686979, 2013; note: potency is the fitted concentration of half-maximal effect; % is set by controls: 0 for no effect and ±100 for the full control effect; nearly all actives have a fitted effect of over 55% in size
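Chicken DT40 Tdp1-/- cells stably complemented with human TDP1 were seeded at 400 cells/well in medium containing 20 nM camptothecin, exposed to pin-transferred compounds, and grown at 37 °C for at least 48 hr. Viability was read as ATP luminescence.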
Starred values were filed as active, the others as inactive. Hits are enriched below; roughly 16% of the tested compounds scored in any of these assays. Unless noted, calls come from the whole dose curve; as a rule, active = well fitted curve in the direction sought with a large enough effect; inconclusive = small, poorly fitted or top-dose-only effect, or another doubt; inactive = no such curve, though single readings can be large; an effect the other way counts as inactive or inconclusive.

Screening COc1ccc(Nc2c3ccccc3nc3ccccc23)cc1 returned uPA surface inh -13%, TDP1 inh 8%, DT40 TDP1 no CPT inconclusive, miR-21 act 1% and TDP1 cell CPT inconclusive.
For COCCCNc1ccn2nc(-c3ccc(OCc4ccccc4)cc3)cc2n1 the results were DT40 TDP1 no CPT inconclusive and TDP1 cell CPT 16µM*.
Cn1cncc1CNc1ncnc2ccc(-c3ccc4c(c3)OCO4)cc12 was read as TDP1 inh 5%.
For CC(OC(=O)Cc1ccsc1)C(=O)Nc1ccc(Cl)cn1 (stereo unspecified) the results were uPA surface inh 7%, DT40 TDP1 no CPT 6% and TDP1 cell CPT 14%.
CC1(C)O[C@@H]2C[C@H]3[C@@H]4CCC5=CC(=O)C=C[C@]5(C)[C@@]4(F)[C@@H](O)C[C@]3(C)[C@]2(C(=O)CO)O1 was read as uPA surface inh -14%, TDP1 inh -3%, DT40 TDP1 no CPT -14%, miR-21 act -29% and TDP1 cell CPT inconclusive.
`CCOc1ccccc1Nc1nnc(-c2cc3cc(Cl)ccc3oc2=O)s1` gave TDP1 inh 4%, DT40 TDP1 no CPT 2.3µM*, miR-21 act 27% and TDP1 cell CPT 2.3µM*.
Screening COc1cccc(OCC(=O)NCCS(=O)(=O)N2CCN(c3ccccc3F)CC2)c1 returned TDP1 inh -4%, DT40 TDP1 no CPT inconclusive, miR-21 act 1% and TDP1 cell CPT inconclusive.
For Cc1ccccc1CN(C)CC(=O)NC(C)CCc1ccccc1 (stereo unspecified) the results were uPA surface inh 3%, TDP1 inh 1%, DT40 TDP1 no CPT 16µM*, miR-21 act -4% and TDP1 cell CPT inconclusive.
Cc1cccc(-c2noc(CNC(=O)c3ccc4c(c3)OCO4)n2)c1 was read as uPA surface inh 3%, TDP1 inh 1%, DT40 TDP1 no CPT 3%, miR-21 act -6% and TDP1 cell CPT 6%.
`CS(=O)(=O)c1ccc(C(=O)OCC(=O)NC(=O)NC2CCCCC2)cc1[N+](=O)[O-]` gave TDP1 inh 0%, DT40 TDP1 no CPT 4.5µM* and TDP1 cell CPT 2.8µM*.
CCOc1ccc(CNCc2c(C(=O)O)c(C)n(Cc3ccc(C)cc3)c2C)cc1 was read as TDP1 inh 0%, DT40 TDP1 no CPT 18µM*, miR-21 act 1% and TDP1 cell CPT inconclusive.
For O=C(Cc1cccc(NC(=O)C2CCCN(C(=O)CCc3ccccc3)C2)c1)Nc1cccc(C(=O)N2CCCC2)c1 (stereo unspecified) the results were uPA surface inh 3%, TDP1 inh 2%, DT40 TDP1 no CPT 23µM* and TDP1 cell CPT 18µM*.
Screening Cc1noc2ncnc(N3CCCC(C(=O)NCCC(C)C)C3)c12 (stereo unspecified) returned TDP1 inh -3%, DT40 TDP1 no CPT 7.3µM*, miR-21 act 12% and TDP1 cell CPT 8.2µM*.
Screening CCCC(=O)Nc1nnc(S(=O)(=O)N2CCCCCC2)s1 returned uPA surface inh 9%, TDP1 inh 12%, DT40 TDP1 no CPT 10%, miR-21 act 0% and TDP1 cell CPT 5%.
`COc1cc2ccccc2cc1C(=O)NC(=S)Nc1cccc(C(=O)O)c1` gave uPA surface inh -1%, DT40 TDP1 no CPT -30%, miR-21 act -62% and TDP1 cell CPT -5%.
`Cc1ccccc1OCCSCc1nc2ccccc2[nH]1` gave uPA surface inh 3%, TDP1 inh 2%, DT40 TDP1 no CPT inconclusive, miR-21 act 3% and TDP1 cell CPT 16µM*.
Screening COc1ccc2c3n(nc2c1)CCN=C3c1ccc(Cl)cc1 returned uPA surface inh 9%, TDP1 inh 2%, DT40 TDP1 no CPT -1% and TDP1 cell CPT -12%.
`CSC1=C(C#N)C(c2ccccc2)C(C(C)=O)=C(C)N1` (stereo unspecified) gave uPA surface inh 1%, TDP1 inh 5%, DT40 TDP1 no CPT -2%, miR-21 act 0% and TDP1 cell CPT 1%.
CCOC(=O)C1=NN(C(=O)c2ccc(OC)cc2)C(O)(c2ccc(Cl)cc2)C1 (stereo unspecified) was read as uPA surface inh 2%, TDP1 inh 11%, DT40 TDP1 no CPT inconclusive, miR-21 act -10% and TDP1 cell CPT inconclusive.
For COc1cccc(-n2c(=O)c3c(C)c(C)sc3n(CC(=O)NCc3ccccc3)c2=O)c1 the results were TDP1 inh 3%, DT40 TDP1 no CPT 5%, miR-21 act -2% and TDP1 cell CPT -3%.
Screening COc1ccc(CCNC(=O)CCc2cn(Cc3ccc(F)cc3)c3ccccc23)cc1OC returned TDP1 inh 8%, DT40 TDP1 no CPT 16µM*, miR-21 act -5% and TDP1 cell CPT inconclusive.
For COc1ccc(-c2cccc(NS(=O)(=O)c3cc([N+](=O)[O-])c(C)c([N+](=O)[O-])c3)c2)nn1 the results were uPA surface inh -5%, TDP1 inh 13%, DT40 TDP1 no CPT -28% and TDP1 cell CPT inconclusive.
CCN1CCc2c(sc(NC(=O)C3CCCCC3)c2C(=O)OC)C1 was read as uPA surface inh 2%, DT40 TDP1 no CPT inconclusive, miR-21 act 1% and TDP1 cell CPT 26µM*.
For Cc1cccc(NC(=O)C2CCN(S(=O)(=O)c3ccc4[nH]c5c(c4c3)CCCCC5)CC2)c1 the results were TDP1 inh 5%, DT40 TDP1 no CPT inconclusive, miR-21 act 26% and TDP1 cell CPT 21µM*.
`CN(C)c1ccc(CNC(=O)c2ccc(Cn3c(=O)c4cccn4c4cccnc43)cc2)cc1` gave TDP1 inh -8%, DT40 TDP1 no CPT 0.21µM*, miR-21 act -3% and TDP1 cell CPT inconclusive.
Screening COc1ccc(CNC(=S)Nc2ccccc2)cc1Cl returned uPA surface inh 5%, DT40 TDP1 no CPT -10%, miR-21 act -6% and TDP1 cell CPT -22%.

Compound activity: PubChem BioAssay, National Center for Advancing Translational Sciences (NCATS)
